This is an account of results in PubChem BioAssay (NCATS).

The structures appear in SMILES notation. Inconclusive results are not listed. The source made the active and inactive calls. Calls come from the whole dose curve; as a rule, active = well fitted activation curve with a large enough effect; inconclusive = small, poorly fitted or top-dose-only effect; inactive = no such curve, though single readings can be large or run the other way.
Potency is the fitted concentration of half-maximal effect.

Cellular tumor antigen p53 (Homo sapiens), sequence (P04637 whole entry, looked up): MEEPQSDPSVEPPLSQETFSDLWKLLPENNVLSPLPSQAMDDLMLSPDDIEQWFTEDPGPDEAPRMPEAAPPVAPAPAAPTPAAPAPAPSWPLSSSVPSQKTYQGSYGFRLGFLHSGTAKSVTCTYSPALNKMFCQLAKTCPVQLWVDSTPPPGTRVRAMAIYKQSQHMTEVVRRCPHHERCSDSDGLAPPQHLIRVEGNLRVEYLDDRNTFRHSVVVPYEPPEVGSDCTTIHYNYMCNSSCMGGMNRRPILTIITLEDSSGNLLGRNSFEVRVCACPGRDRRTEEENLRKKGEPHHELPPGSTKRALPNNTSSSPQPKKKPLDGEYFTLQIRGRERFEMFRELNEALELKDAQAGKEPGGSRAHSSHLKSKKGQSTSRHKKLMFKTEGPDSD

For the assay, the target named is Cellular tumor antigen p53 (Homo sapiens) (UniProt P04637). Briefly: Primary qHTS for small molecule compounds that upregulate eGFP-tagged delta133p53alpha (in N-terminal) cells. (AID 2060322).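 For activation: series mostly up to about 56 µM; 0% = DMSO vehicle and 100% = reference activator.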 Note: nearly all actives have a fitted effect of over 75% in size. The note with it: NCI-H358 eGFP-delta133p53alpha fluorescence, 24 h; activation: hits give high values. The procedure, abridged:
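NCI-H358 cells pre-induced 24 h with 10 ng/ml doxycycline to express N-terminal eGFP-delta133p53alpha, then dosed 24 h at 37C without doxycycline; fixed, Hoechst-stained, GFP intensity by laser scanning cytometry, normalized to DMSO (0%) and 57.5 uM 5-azacytidine (100%).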
Background: In qHTS, concentration-response curves come from the screen itself.
For the molecule `Cc1nc2ccccc2n1Cc1ccc(Cl)cc1`, the activation is -11.7% (inactive).
`Cc1cc(NC(=O)C2=C(O)c3ccccc3S(=O)(=O)N2C)no1`: the activation is -0.837% (inactive).
Same read-out and setting: next, `CCN1CCN(C(=O)N[C@H](C(=O)N[C@@H]2C(=O)N3C(C(=O)O)=C(CSc4nnnn4C)CS[C@@H]23)c2ccc(O)cc2)C(=O)C1=O`: 19.4% (inactive); `CN(N=O)C(=O)N[C@H]1C(O)OC(CO)[C@@H](O)[C@H]1O` (stereo not given in full): 25.8% (inactive).
Still for that read-out and setting: under `COc1cc(C=O)ccc1O` stands 5.02% (inactive).
In the case of `O=C(O)Cc1ccc(CCNS(=O)(=O)c2ccc(Cl)cc2)cc1`, the activation is -1.67% (inactive).
The same measure, in the same setting: next, `C[N+]1(CC2COC(c3ccccc3)(C3CCCCC3)O2)CCCCC1` (stereo not given): 10.9% (inactive); `CCC(C(=O)O)c1ccc(N2Cc3ccccc3C2=O)cc1` (stereo not given): 18.6% (inactive); `CCC[C@H](N[C@@H](C)C(=O)N1[C@H](C(=O)O)C[C@@H]2CCCC[C@@H]21)C(=O)OCC`: -15.3% (inactive).
On the same count and under the same terms, next, `N#CC(=C(O)c1ccc(Cl)cc1Cl)c1nc2cc(Cl)ccc2c(=O)[nH]1`: 7.18% (inactive); `Cc1ccc(O)c([C@H](CCN(C(C)C)C(C)C)c2ccccc2)c1`: 10.7% (inactive); `CCCCCCCCCCCCCC[N+](C)(C)Cc1ccccc1`: 27.6% (inactive).
The same measure, in the same setting: next, `O=C(C=Cc1ccc(O)cc1)c1ccc(O)cc1O`: -12.8% (inactive); `NC(=O)NNc1ccccc1`: 0.565% (inactive).
Turning to `Cc1ccc(S(=O)(=O)NC(=O)NC2CCCCCCC2)cc1`, the activation is -3.95% (inactive).
`CC1(C)[C@@H]2CC[C@@]1(C)C(=O)C2`: the activation was -0.837% (inactive).
Same read-out and setting: next, `CC(CNC1CCCCC1)OC(=O)c1ccccc1` (stereo not given): -9.21% (inactive); `CCCCCN(CCCOC)C(=O)C(CCC(=O)O)NC(=O)c1ccc(Cl)c(Cl)c1` (stereo not given): -18.6% (inactive); `CO/N=C(\C(=O)O)c1csc(NC(=O)CCl)n1`: -17.5% (inactive).
Still for that read-out and setting: under `CC(NN)c1ccccc1` (stereo not given) stands 6.69% (inactive).
Still for that read-out and setting: under `O=C(O)CCC(=O)c1ccc(-c2ccccc2)cc1` stands -11.9% (inactive); under `OCCc1ccccc1`, 1.69% (inactive).
`COc1cc(C=C2CCC/C(=C\c3ccc(O)c(OC)c3)C2=O)ccc1O`: the Potency was 19.5 µM (active).
As to `COc1cccc2c1C(=O)c1c(O)c3c(c(O)c1C2=O)C[C@@](O)(C(=O)CO)C[C@H]3O[C@H]1C[C@H](N)[C@H](O)[C@H](C)O1`, the activation was -35.6% (inactive).
Same read-out and setting: next, `OC1(c2ccc(Cl)cc2)CCNCC1`: -8.47% (inactive); `C[C@@H](O)[C@H]1C(=O)N2C(C(=O)O)=C([C@H]3CCCO3)S[C@H]12`: -8.47% (inactive); `CCC(C(=O)OCCN1CCOC(c2ccccc2)C1C)c1ccccc1` (stereo not given): -7.53% (inactive).
Still for that read-out and setting: under `O=C(c1cccc(Br)c1)N1CCC(N2CCCC2)CC1` stands -15.6% (inactive).
On the same count and under the same terms, next, `CCCCCCCCCCCCCCCCCCN(C)C`: -22.6% (inactive); `CC(=O)OC[C@H]1O[C@@H](OC(C)=O)[C@H](OC(C)=O)[C@@H]1OC(C)=O`: 28.8% (inactive); `CCCCOc1cc(C(=O)NCCN(CC)CC)c2ccccc2n1`: 0% (inactive).
`CCOC(=O)C(O)c1ccccc1` (stereo not given): the activation is -24.3% (inactive).
`O=C(/C=C/c1ccccc1)OCc1ccccc1`: the activation was -23.2% (inactive).
Same read-out and setting: under `CCN(CC)CC(=O)Oc1ccc(NC(C)=O)cc1` stands -5.08% (inactive).
With `CCCCCCCCNC(C)C(O)c1ccc(SC(C)C)cc1` (stereo not given), the Potency is 21.9 µM (active).
For `CC(=O)OC[C@H]1O[C@@H](n2ncc(=O)[nH]c2=O)[C@H](OC(C)=O)[C@@H]1OC(C)=O`, the activation was -7.53% (inactive).
As for `OC[C@H]1O[C@@H](O[C@H]2[C@@H](O)[C@@](O)(CO)O[C@@H]2CO)[C@H](O)[C@@H](O)[C@@H]1O`, the activation was 0.771% (inactive).
The same measure, in the same setting: next, `Cc1ccc(C(=O)c2ccc(CC(=O)O)n2C)cc1`: 14.1% (inactive).
Still for that read-out and setting: next, `COC(=O)c1ccc(O)cc1`: 7.34% (inactive); `O=c1[nH]c(=O)n([C@H]2C[C@@H](O)[C@@H](CO)O2)cc1F`: -18.9% (inactive).
